According to PubChem BioAssay (NCATS):
Several values for one entry are separate records, joined by “and”; a condition that tells them apart may be missing. Identical values can stand only once. Inconclusive results are not listed. Activity calls are given as the source filed them. Unless noted, calls follow the shape of the dose curve; as a rule, active = well fitted curve in the direction sought with a large enough effect; inconclusive = small, poorly fitted or top-dose-only effect, or another doubt; inactive = no such curve, though single readings can be large; an effect the other way counts as inactive or inconclusive.

Experiments:
[1] = molecular target: Mitogen-activated protein kinase 10 (Mus musculus) (UniProt Q61831); assay: JNK3 AlphaScreen Assay (AID 530; active = well fitted curve in either direction with a large enough effect, not every such curve was filed as active;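 also: kinase came from lysate of stimulated human HepG2 cells; signal reports phosphorylation of biotinylated GST-cJun 1-79 at Ser73 with 10 µM ATP; % is scaled to controls: 0 for no effect and ±100 for the full control effect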)
In short: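 Inhibitors reduce antibody binding to phosphorylated biotin-cJun, lowering AlphaScreen luminescence. Lysates from HepG2 cells pre-activated by IL-1beta plus TNF-alpha supplied JNK3; compounds were titrated.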

[2] = Cell Viability - Mesenchymal (AID 546);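 also: cells exposed to compound for 40 hours before reading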
In short: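 Normal human renal glomerulus-derived kidney mesenchymal cells, 1000 per well in complete medium, were treated with compounds for 40 hr at 37 °C. Viability was read as intracellular ATP by CellTiter-Glo luminescence; AC50 values came from Hill-equation fits of qHTS concentration-response data.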

[3] = Cellular Toxicity (caspase-3) HepG2 (AID 654);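 also: cells exposed to compound for 16 hours before reading; 0% = DMSO alone and 100% = caspase signal from 100 µM tamoxifen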
In short: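 HepG2 cells (1500/well) were treated 16 h at 37 °C in complete medium, then caspase 3/7 activity was read by Caspase-Glo luminescence. Data were normalized to DMSO and 100 uM tamoxifen; AC50 came from Hill-equation fits of qHTS concentration-response.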

[4] = Cellular Toxicity (caspase-3) Jurkat (AID 655); conditions: Jurkat caspase-3 activation, luminescence; caspase-3 activation: at 92.2 µM (top of the series), DMSO = 0%, tamoxifen = 100%;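 also: cells exposed to compound for 16 h at 37 °C before reading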
In short: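 Jurkat cells (5000/well) in complete medium exposed 16 h at 37 C; caspase-3/7 activity read by Caspase-Glo luminescence after 20 min at room temperature. Normalized to DMSO and 100 uM tamoxifen; AC50 from Hill fits.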

[5] = Cellular Toxicity (caspase-3) SHSY5Y (AID 657)
In short: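 SH-SY5Y human neuroblastoma cells, 1500/well, exposed to compound for 16 hours at 37 °C in complete medium. Caspase-3/7 activity read by Caspase-Glo luminescence after 1 hr at room temperature, normalized to DMSO and 10 uM staurosporine; AC50 from Hill fit.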

[6] = Cellular Toxicity (caspase-3) SK-N-SH (AID 661);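 also: 0% = DMSO basal and 100% = 10 µM staurosporine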
In short: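 Human SK-N-SH neuroblastoma cells, 1500/well, were exposed to compounds for 16 hours at 37 °C. Caspase-Glo 3/7 luminescence was normalized to DMSO (basal) and 10 uM staurosporine (100%), and AC50 came from a Hill fit.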

[7] = Cellular Toxicity (caspase-3) Hek293 (AID 664); conditions: HEK293 caspase-3 activation, DMSO = 0%, 100 µM tamoxifen = 100%; at 92.2 µM (top of the series);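 also: cells exposed to compound for 16 h at 37 °C before readout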
In short: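 HEK293 cells in complete medium treated 16 h at 37 °C, then Caspase-Glo 3/7 luminescence read after 20 min at room temperature. Normalized to DMSO and 100 uM tamoxifen; AC50 from Hill fit of concentration-response.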

[8] = Cellular Toxicity (caspase-3) NIH 3T3 (AID 666);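 also: caspase signal read after 16 h compound exposure; 0% = DMSO basal and 100% = 100 µM tamoxifen stimulation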
In short: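 Mouse NIH 3T3 fibroblasts (1000/well) treated 16 h at 37 C; caspase-3/7 activity measured by Caspase-Glo 3/7 luminescence after 20 min. Normalized to DMSO and 100 uM tamoxifen; AC50 from Hill fits.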

[9] = MultiTox-Fluor Cytotoxicity Assay - LYMP1-001 - Dead Cells (AID 946)
In short: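 Cytotoxicity as increased dead-cell protease fluorescence (bis-AAF-R110, 485/520 nm), read 60 min after MultiTox-Fluor reagent. Human lymphoblastoid line exposed 16 h; Hill-fitted AC50, with DMSO as 0% and 15 uM tetraoctylammonium bromide as 100%.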

[10] = Cell Viability - LYMP2-009 (AID 968);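 also: 0% = DMSO alone and the full-kill end = tetraoctylammonium bromide at 92 µM; nearly all actives have a fitted effect of over 55% in size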
[11] = Cell Viability - LYMP2-019 (AID 973);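 also: 0% = DMSO alone and full effect = 92 µM tetraoctylammonium bromide; nearly all actives have a fitted effect of over 55% in size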
In short: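 Human lymphoblastoid LYMP2-019 cells (2500/well) preincubated 5 h at 37 C, then treated 24 h at 37 C in complete medium. Viability by CellTiter-Glo ATP luminescence after 30 min at room temperature; AC50 from Hill fits.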

[12] = Cell Viability - LYMP2-002 (AID 977);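 also: plate controls were DMSO only for no effect and 92 µM tetraoctylammonium bromide for full effect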
In short: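 Luminescent ATP readout (CellTiter-Glo, 30 min room temperature) after 24 h compound exposure at 37 C of a human lymphoblastoid line, 2500 cells/well. AC50 values derived by standard Hill fitting of qHTS concentration-response data.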

[13] = Cell Viability - LYMP2-008 (AID 980); also: nearly all actives have a fitted effect of over 60% in size; also: potency is read from the fitted curve at half-maximal effect
In short: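 LYMP2-008 lymphoblastoid cells (2500/well) plated 5 h, then treated 24 h at 37 C in complete medium. Viability read as intracellular ATP by CellTiter-Glo luminescence after 30 min at room temperature; AC50 from Hill fits.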

[14] = Cell Viability - LYMP2-024 (AID 988);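 also: plate controls were DMSO only for no effect and 92 µM tetraoctylammonium bromide for full effect; nearly all actives have a fitted effect of over 60% in size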
In short: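 Human lymphoblastoid LYMP2-024 cells (2500/well) rested 5 hr, then treated with compound for 24 hr at 37 C in complete medium. Viability was measured as intracellular ATP by CellTiter-Glo luminescence. AC50 values came from Hill-equation fits.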

[15] = qHTS assay for small molecule activators of the p53 signaling pathway (AID 651743; active = well fitted activation curve with a large enough effect in the signal ratio, not every such curve was filed as active; the % refers to the signal ratio; also: potency is read from the fitted curve at half-maximal effect; as to activation: % of control where 0% means no effect); conditions: HCT-116 p53RE-bla, beta-lactamase FRET ratio, 16 h; activation: active compounds read high
In short: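 Cell-based beta-lactamase reporter (p53 response elements, HCT-116 background). After a 5-hour preincubation, cells received compound for 16 hours at 37 C; substrate development ran 2 hours at room temperature.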

[16] = molecular target: Tumor necrosis factor (Homo sapiens) (UniProt P01375); assay: qHTS assay to identify small molecules that stimulate Tumor Necrosis Factor-alpha (TNF-alpha) secretion (AID 651757; active = well fitted curve in the direction sought with a large enough effect in the signal ratio; the % refers to the signal ratio; also: 0% is about no effect)
In short: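 THP-1 cells (3000/well) exposed to compounds 17 hrs at 37 C. Secreted TNF-alpha detected by HTRF with cryptate- and XL665-labeled anti-TNF-alpha antibodies after 3 hr at room temperature.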

[17] = qHTS assay for small molecule agonists of the antioxidant response element (ARE) signaling pathway measured by Nrf2-dependant transcriptional activity (AID 720636; active = well fitted curve in the direction sought with a large enough effect in the repeat runs; an effect the other way counts as inactive or inconclusive;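 also: HepG2 cells with an ARE-driven luciferase reporter; % of control where 0% means no effect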)
In short: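 Attachment 6 hr at 37 C, then compound versus DMSO vehicle for 16 hr in ARE-luc HepG2 cells (1% dialyzed FBS); luminescence recorded 30 min after ONE-Glo addition at room temperature.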

[18] = qHTS assay for small molecule antagonists of the retinoid-related orphan receptor gamma (ROR-gamma) signaling pathway - cell viability counter screen (AID 720652; active = well fitted curve in the direction sought with a large enough effect in the repeat runs; an effect the other way counts as inactive or inconclusive;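 also: CHO reporter cells with doxycycline-induced ROR-gamma expression; compound exposure lasted 16 hr before ATP read; % is scaled to controls: 0 for no effect and ±100 for the full control effect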)
In short: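 CHO cells carrying TET-inducible ROR and RORE-luciferase reporter, plated 5 hr, then dosed with compound plus doxycycline. After 16 hr at 37 C, viability read as intracellular ATP by CellTiter-Glo luminescence.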

[19] = qHTS assay for cell viability of the p53RE-bla HCT-116 cell line (AID 743292); also: % is scaled to controls: 0 for no effect and ±100 for the full control effect; nearly all actives have a fitted effect of over 55% in size
In short: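 Compound-exposed HCT-116 (p53RE-bla) cells, 4,000 per well, were kept 16 h at 37 C following a 5 h preincubation. Cell number was estimated from total ATP by CellTiter-Glo luminescence read after 30 min at room temperature.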

[20] = Cell Viability - LYMP2-023 (AID 975);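 also: cellular ATP measured by luciferase luminescence as viability proxy; cells exposed to compound for 24 hours at 37 °C; plate controls were DMSO only for no effect and 92 µM tetraoctylammonium bromide control for full effect; nearly all actives have a fitted effect of over 55% in size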
In short: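 LYMP2-023 human lymphoblastoid cells, 2500/well, preincubated 5 hr at 37 C, then compound-treated 24 hr at 37 C in complete medium. CellTiter-Glo luminescence (ATP) after 30 min at room temperature; AC50 from Hill-equation fits; tetraoctylammonium bromide positive control.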

Sequence of Tumor necrosis factor (Homo sapiens) (P01375 whole entry, looked up): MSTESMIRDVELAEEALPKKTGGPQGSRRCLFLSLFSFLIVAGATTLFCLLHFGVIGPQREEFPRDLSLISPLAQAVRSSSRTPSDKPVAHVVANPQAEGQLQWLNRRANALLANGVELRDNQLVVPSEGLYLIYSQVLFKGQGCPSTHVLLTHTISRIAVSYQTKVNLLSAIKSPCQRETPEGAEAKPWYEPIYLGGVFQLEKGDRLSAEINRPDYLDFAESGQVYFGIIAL

Cc1coc2c1CCC(C)C2 (stereo not drawn)
inactive: Potency [1] | Potency [2] | outcome [3] | caspase-3 activation [4] 0.203% | outcome [5] | Potency [6] | caspase-3 activation [7] 0.975% | Potency [8] | outcome [9] | Potency [10] | Potency [11] | Potency [12] | Potency [13] | Potency [14] | activation [15] -2.44% | outcome [16] | Potency [17] | Potency [18] | Potency [19]

C=C(C)CCl
inactive: Potency [1] | Potency [2] | outcome [3] | caspase-3 activation [4] -0.765% | outcome [5] | Potency [6] | caspase-3 activation [7] -0.774% | Potency [8] | Potency [10] | Potency [11] | Potency [12] | Potency [13] | Potency [14] | activation [15] -3.39% | outcome [16] | Potency [17] | Potency [18] | Potency [19]

ClP(Cl)(Cl)(Cl)Cl
inactive: Potency [1] | outcome [3] | caspase-3 activation [4] 0.993% | outcome [5] | Potency [6] | caspase-3 activation [7] -1.32% | Potency [8] | Potency [10] | Potency [11] | Potency [20] | Potency [13] | Potency [14] | activation [15] -1.29% | outcome [16] | Potency [17] | Potency [18]

C=CC(=O)OCC(CC)CCCC (stereo not drawn)
inactive: Potency [1] | Potency [2] | outcome [3] | caspase-3 activation [4] -0.0566% | Potency [6] | caspase-3 activation [7] 2.19% | Potency [8] | outcome [9] | Potency [11] | Potency [20] | Potency [12] | Potency [13] | Potency [14] | activation [15] 0.81% and 5.58% | outcome [16] | Potency [17] | Potency [18] | Potency [19]

CCCBr
inactive: Potency [1] | Potency [2] | outcome [3] | caspase-3 activation [4] 0.185% | outcome [5] | Potency [6] | caspase-3 activation [7] 2.6% | Potency [8] | outcome [9] | Potency [10] | Potency [11] | Potency [20] | Potency [12] | Potency [14] | activation [15] -0.771% | outcome [16] | Potency [18] | Potency [19]

CCCCNC(=O)n1c(NC(=O)OC)nc2ccccc21
active: Potency [15] 14.1 µM
inactive: Potency [1] | Potency [2] | caspase-3 activation [4] 7.08% | outcome [5] | Potency [6] | caspase-3 activation [7] -2.55% | Potency [8] | outcome [9] | Potency [10] | Potency [11] | Potency [20] | Potency [12] | Potency [14] | outcome [16] | Potency [18]

c1ccc(OCC2CO2)cc1 (stereo not drawn)
inactive: Potency [1] | Potency [2] | outcome [3] | caspase-3 activation [4] 1.63% | outcome [5] | Potency [6] | Potency [8] | outcome [9] | Potency [10] | Potency [11] | Potency [20] | Potency [12] | Potency [13] | Potency [14] | activation [15] -2.65% | outcome [16] | Potency [17] | Potency [18] | Potency [19]

Cc1ccc(N)c(N)c1
inactive: Potency [1] | Potency [2] | outcome [3] | Potency [6] | Potency [8] | Potency [20] | activation [15] -0.898% | Potency [19]
active: Potency [13] 39.8 µM
